# PubChem BioAssay (NCATS)
# Inconclusive results are not listed. Entries that show only a call come without a potency. Unmarked numbers belong to inactive results. Activity calls are given as the source filed them. Calls follow the shape of the dose curve; as a rule, active = well fitted curve in the direction sought with a large enough effect; inconclusive = small, poorly fitted or top-dose-only effect, or another doubt; inactive = no such curve, though single readings can be large; an effect the other way counts as inactive or inconclusive.
# Columns and labels:
# [1] = Quantitative High-Throughput drug screen in 47 multiple myeloma cell lines against the NCATS MIPE library collection: KMS26_JCRB cell viability assay (AID 1918975); also: nearly all actives have a fitted effect of over 45% in size; also: potency is read from the fitted curve at half-maximal effect
# In short: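 Approved and investigational drugs from MIPE 4.0 were added by pin tool to 500 cells per well. After 48 hours at 37C, ATP-based CellTiter-Glo luminescence indicated remaining viability.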
# [2] = Quantitative High-Throughput drug screen in 47 multiple myeloma cell lines against the NCATS MIPE library collection: MOLP8_DSMZ cell viability assay (AID 1918977); also: nearly all actives have a fitted effect of over 45% in size; also: potency is read from the fitted curve at half-maximal effect
# In short: (§1)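 500 cells/well per myeloma line exposed to pinned MIPE 4.0 compounds for 48 h at 37 °C, 5% CO2. Viability read as ATP by CellTiter-Glo luminescence, normalised to DMSO-only (100%) and media-only (0%) wells.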
# [3] = Quantitative High-Throughput drug screen in 47 multiple myeloma cell lines against the NCATS MIPE library collection: MM1R_ATCC cell viability assay (AID 1918981); also: nearly all actives have a fitted effect of over 35% in size; also: potency is read from the fitted curve at half-maximal effect
# In short: as §1
# [4] = Quantitative High-Throughput drug screen in 47 multiple myeloma cell lines against the NCATS MIPE library collection: LP1_DSMZ cell viability assay (AID 1918982); also: nearly all actives have a fitted effect of over 35% in size; also: potency is read from the fitted curve at half-maximal effect
# In short: as §1
# [5] = Quantitative High-Throughput drug screen in 47 multiple myeloma cell lines against the NCATS MIPE library collection: KMS28PE_JCRB cell viability assay (AID 1918983); also: nearly all actives have a fitted effect of over 35% in size; also: potency is read from the fitted curve at half-maximal effect
# In short: as §1
# [6] = Quantitative High-Throughput drug screen in 47 multiple myeloma cell lines against the NCATS MIPE library collection: KMS34_JCRB cell viability assay (AID 1918985); also: nearly all actives have a fitted effect of over 40% in size
# In short: as §1
# [7] = Quantitative High-Throughput drug screen in 47 multiple myeloma cell lines against the NCATS MIPE library collection: OCIMY5_PLB cell viability assay (AID 1918988); also: nearly all actives have a fitted effect of over 65% in size; also: potency is read from the fitted curve at half-maximal effect
# In short: as §1
# [8] = Quantitative High-Throughput drug screen in 47 multiple myeloma cell lines against the NCATS MIPE library collection: OPM1_PLB cell viability assay (AID 1918989); also: nearly all actives have a fitted effect of over 40% in size; also: potency is read from the fitted curve at half-maximal effect
# In short: as §1
# [9] = Quantitative High-Throughput drug screen in 47 multiple myeloma cell lines against the NCATS MIPE library collection: XG6_PLB cell viability assay (AID 1919865); also: nearly all actives have a fitted effect of over 40% in size; also: potency is read from the fitted curve at half-maximal effect
# In short: as §1
# [10] = Quantitative High-Throughput drug screen in 47 multiple myeloma cell lines against the NCATS MIPE library collection: XG1_PLB cell viability assay (AID 1919866); also: nearly all actives have a fitted effect of over 35% in size; also: potency is read from the fitted curve at half-maximal effect
# In short: as §1
# [11] = Quantitative High-Throughput drug screen in 47 multiple myeloma cell lines against the NCATS MIPE library collection: VP6_DJ cell viability assay (AID 1919867); also: nearly all actives have a fitted effect of over 40% in size; also: potency is read from the fitted curve at half-maximal effect
# In short: as §1
# [12] = Quantitative High-Throughput drug screen in 47 multiple myeloma cell lines against the NCATS MIPE library collection: NCIH929_DSMZ cell viability assay (AID 1918978); also: nearly all actives have a fitted effect of over 35% in size; also: potency is read from the fitted curve at half-maximal effect
# In short: as §1
# [13] = Quantitative High-Throughput drug screen in 47 multiple myeloma cell lines against the NCATS MIPE library collection: OCIMY1_PLB cell viability assay (AID 1918979); also: nearly all actives have a fitted effect of over 35% in size; also: potency is read from the fitted curve at half-maximal effect; as to viability: series mostly up to about 46 µM
# In short: as §1
# [14] = Quantitative High-Throughput drug screen in 47 multiple myeloma cell lines against the NCATS MIPE library collection: U266_ATCC cell viability assay (AID 1919864); also: nearly all actives have a fitted effect of over 35% in size; also: potency is read from the fitted curve at half-maximal effect
# In short: as §1
# [15] = Quantitative High-Throughput drug screen in 47 multiple myeloma cell lines against the NCATS MIPE library collection: L363_DSMZ cell viability assay (AID 1918984); also: nearly all actives have a fitted effect of over 40% in size; also: potency is read from the fitted curve at half-maximal effect
# In short: as §1
# [16] = Quantitative High-Throughput drug screen in 47 multiple myeloma cell lines against the NCATS MIPE library collection: SKMM1_PLB cell viability assay (AID 1919863); conditions: SKMM1 myeloma viability, CellTiter-Glo ATP, 48 h; viability: stronger effect = lower value
# In short: as §1
# [17] = Quantitative High-Throughput drug screen in 47 multiple myeloma cell lines against the NCATS MIPE library collection: MMM1_PLB cell viability assay (AID 1918976); also: nearly all actives have a fitted effect of over 35% in size; also: potency is read from the fitted curve at half-maximal effect
# In short: as §1
# [18] = Quantitative High-Throughput drug screen in 47 multiple myeloma cell lines against the NCATS MIPE library collection: MM1S_ATCC cell viability assay (AID 1918980); also: nearly all actives have a fitted effect of over 45% in size; also: potency is read from the fitted curve at half-maximal effect
# In short: as §1
SMILES,Potency [1],Potency [2],Potency [3],Potency [4],Potency [5],Potency [6],Potency [7],Potency [8],Potency [9],Potency [10],Potency [11],Potency [12],Potency [13],Potency [14],Potency [15],viability [16] [%],Potency [17],Potency [18]
CCC(=O)O[C@]1(C(=O)SCF)[C@H](C)C[C@H]2[C@@H]3C[C@H](F)C4=CC(=O)C=C[C@]4(C)[C@@]3(F)[C@@H](O)C[C@@]21C,inactive,inactive,inactive,inactive,inactive,inactive,23.5 µM (active),inactive,4.18 µM (active),14.8 µM (active),33.2 µM (active),,,,,,,
NC(=O)c1ccc2[nH]ccc2c1,inactive,,,inactive,inactive,inactive,,,inactive,,inactive,inactive,inactive,inactive,,,,
COc1ccccc1OCC(O)COC(N)=O (configuration not stated),inactive,inactive,,inactive,inactive,inactive,,inactive,inactive,inactive,,inactive,,inactive,inactive,136,,
Nc1nc(N)c2nc(CNc3ccc(C(=O)NC(CCC(=O)O)C(=O)O)cc3)cnc2n1 (configuration not stated),0.0264 µM (active),inactive,,0.0296 µM (active),,,,,,0.0332 µM (active),,inactive,inactive,0.148 µM (active),,,,
Cc1onc(-c2ccccc2Cl)c1C(=O)N[C@@H]1C(=O)N2[C@@H]1SC(C)(C)[C@@H]2C(=O)O,,,inactive,inactive,,inactive,inactive,inactive,inactive,inactive,inactive,inactive,inactive,,,,inactive,
Cc1nnc(NS(=O)(=O)c2ccc(N)cc2)s1,,,18.7 µM (active),inactive,23.5 µM (active),,,14.8 µM (active),1.87 µM (active),1.32 µM (active),0.187 µM (active),inactive,inactive,14.8 µM (active),1.18 µM (active),,inactive,
COc1cccc(N(C)C(=S)Oc2ccc3c(c2)CCCC3)n1,inactive,inactive,inactive,,inactive,inactive,,inactive,,,,,inactive,inactive,,139,,18.7 µM (active)
CN(C)CCc1c[nH]c2ccc(CS(=O)(=O)N3CCCC3)cc12,inactive,,,inactive,,,inactive,inactive,,20.9 µM (active),,,inactive,inactive,,119,,
COc1ncnc(NS(=O)(=O)c2ccc(N)cc2)c1OC,inactive,inactive,inactive,inactive,inactive,inactive,,inactive,inactive,inactive,inactive,inactive,inactive,inactive,,128,,23.5 µM (active)
C[C@@H](CN1CC(=O)NC(=O)C1)N1CC(=O)NC(=O)C1,inactive,,,inactive,,,inactive,,,14.8 µM (active),,,,inactive,2.96 µM (active),130,,
CS(=O)(=O)c1ccc([C@@H](O)[C@@H](CO)NC(=O)C(Cl)Cl)cc1,inactive,,,,,,,,18.7 µM (active),18.7 µM (active),16.6 µM (active),,inactive,inactive,,,,7.43 µM (active)
CNCC[C@H](Oc1cccc2ccccc12)c1cccs1,,18.7 µM (active),14.8 µM (active),18.7 µM (active),,,2.35 µM (active),8.33 µM (active),0.59 µM (active),0.833 µM (active),3.72 µM (active),1.87 µM (active),18.7 µM (active),2.35 µM (active),,,29.6 µM (active),2.35 µM (active)
CCN1CCCC1CNC(=O)c1cc(S(N)(=O)=O)ccc1OC (configuration not stated),,,inactive,inactive,inactive,inactive,,inactive,inactive,inactive,5.9 µM (active),inactive,inactive,,inactive,123,inactive,
CO[C@@H]1[C@@H](OC(N)=O)[C@@H](O)[C@H](Oc2ccc3c(O)c(NC(=O)c4ccc(O)c(CC=C(C)C)c4)c(=O)oc3c2C)OC1(C)C,9.35 µM (active),,8.33 µM (active),inactive,4.69 µM (active),,8.33 µM (active),5.26 µM (active),6.62 µM (active),5.9 µM (active),,,inactive,,,,,
COCCCOc1cc(C[C@@H](C[C@H](N)[C@@H](O)C[C@H](C(=O)NCC(C)(C)C(N)=O)C(C)C)C(C)C)ccc1OC,inactive,,inactive,inactive,,inactive,inactive,inactive,inactive,inactive,,,,,inactive,,,
Cc1cccc(Nc2ccncc2S(=O)(=O)NC(=O)NC(C)C)c1,,,,inactive,,,0.0013 µM (active),inactive,inactive,,7.43 µM (active),inactive,inactive,inactive,,,20.9 µM (active),inactive
Cc1noc(NS(=O)(=O)c2ccc(N)cc2)c1C,inactive,,,inactive,inactive,,inactive,inactive,inactive,inactive,,inactive,inactive,,,,,
